# Source: PubChem BioAssay (Tox21)
# Inconclusive results are not listed. Entries that show only a call come without a potency. A number with no mark means an inactive call. The source made the active and inactive calls. Unless noted, calls come from the whole dose curve; as a rule, active = well fitted curve in the direction sought with a large enough effect in the repeat runs; inconclusive = weak or mixed curves; inactive = no such curve, though single readings can be large; an effect the other way counts as inactive or inconclusive. Positions of bridges follow the written chain, without caps; N, C: chain ends. Non-standard residues stand in square brackets, D forms with d. Residues, ends and D or L forms follow the SMILES beside them. ξ: configuration not given here. *: point of attachment. d(aThr) = C[C@@H](O)[C@@H](N)C(=O)O; ξThr(3R) = C[C@@H](O)C(N)C(=O)O; X3 = CC[C@@H](C)CCCCC(=O)*; dDab = NCC[C@@H](N)C(=O)O
# What was measured:
# [1] = qHTS assay to identify aromatase inhibitors - cell viability counter screen (AID 743084);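 note: cells stimulated with testosterone during compound exposure; nearly all actives have a fitted effect of over 55% in size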; note: potency is the fitted concentration of half-maximal effect
# [2] = target: Aryl hydrocarbon receptor (Homo sapiens) (UniProt P35869); assay: qHTS assay to identify small molecule that activate the aryl hydrocarbon receptor (AhR) signaling pathway (AID 743085); note: nearly all actives have a fitted effect of over 15% in size; note: potency is the fitted concentration of half-maximal effect;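 for activation: HG2L7.5c1 human HepG2 liver cells with stably integrated DRE-driven firefly reporter; series mostly up to about 70 µM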
# Summary of the method: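 Measured in HG2L7.5c1 cells: CellTiter-Fluor signal (30 min incubation, 37C) for viability, then luciferase luminescence (30 min, room temperature). Compound contact time was 24 h at 37C, following a 5 h pre-incubation.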
# [3] = qHTS assay to identify small molecule that activate the aryl hydrocarbon receptor (AhR) signaling pathway - cell viability counter screen (AID 743086); note: nearly all actives have a fitted effect of over 45% in size; note: potency is the fitted concentration of half-maximal effect
# Summary of the method: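 Cytotoxicity counter screen: CellTiter-Fluor signal (30 min, 37 C) in 4000 HepG2 cells/well carrying the DRE-luciferase reporter, following 24 h compound exposure at 37 C.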
# [4] = target: Peroxisome proliferator-activated receptor gamma (Homo sapiens) (UniProt P37231); assay: qHTS assay to identify small molecule agonists of the peroxisome proliferator-activated receptor gamma (PPARg) signaling pathway (AID 743094; active = well fitted activation curve with a large enough effect in the signal ratio in the repeat runs, not every such curve was filed as active; the % refers to the signal ratio)
# Summary of the method: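 Fluorescence-based beta-lactamase readout in HEK293H PPARg UAS-bla cells after 17 h compound exposure (37C) and 1 h B/G FRET substrate incubation at room temperature.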
# [5] = qHTS assay to identify small molecule phospholipidosis (PLD) inducers (AID 1259344; active = well fitted curve in the direction sought with a large enough effect; an effect the other way counts as inactive or inconclusive; note: potency is the fitted concentration of half-maximal effect)
# Summary of the method: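 Phospholipid accumulation was scored by imaging: fixed, Hoechst-counterstained HepG2 cells stained with LipidTOX Red after 24 h compound exposure at 37 C. Read-outs were pit count and pit intensity per well or per cell, with amiodarone and DMSO controls.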
# [6] = target: Nuclear receptor subfamily 1 group I member 2 (Rattus norvegicus) (UniProt Q9R1A7); assay: Rat pregnane X receptor (rPXR) activation by small molecules, qHTS assay (AID 1346983); details: rPXR luciferase reporter cells, One-Glo luminescence, 24 h; max activation: active compounds read high; note: nearly all actives have a fitted effect of over 20% in size
# Summary of the method: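 Luminescent readout (One-Glo luciferase, 30 min room temperature) followed 24 hr compound treatment at 37 C of rPXR cells plated 2,000 per well and preincubated 5hr; qHTS format with compounds delivered in DMSO.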
# [7] = target: Nuclear receptor subfamily 1 group I member 2 (Homo sapiens) (UniProt O75469); assay: CYP3A4 induction through human pregnane X receptor (PXR) by small molecules, qHTS assay (AID 1346984); note: nearly all actives have a fitted effect of over 40% in size; note: potency is the fitted concentration of half-maximal effect
# Summary of the method: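 After 24 h at 37C with compound, DPX-2 cells (HepG2, co-transfected PXR response element and CYP3A4 promoter-luciferase) got 3uM final P450-Glo Luciferin-IPA for 3 h; One-Glo luminescence followed.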
# [8] = target: Nuclear receptor subfamily 1 group I member 2 (Homo sapiens) (UniProt O75469); assay: Human pregnane X receptor (PXR) activation by small molecules, qHTS assay (AID 1346985); note: nearly all actives have a fitted effect of over 40% in size; note: potency is the fitted concentration of half-maximal effect
# Summary of the method: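 DPX-2 cells (HepG2 co-transfected with a PXR response element and a CYP3A4-promoter luciferase construct) were seeded at 2,000 per well, rested 5 hr at 37C, then exposed to DMSO-dissolved compounds for 24 hr. Activation was read as luciferase luminescence.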
# Chain of Aryl hydrocarbon receptor (Homo sapiens) (P35869 whole entry, looked up): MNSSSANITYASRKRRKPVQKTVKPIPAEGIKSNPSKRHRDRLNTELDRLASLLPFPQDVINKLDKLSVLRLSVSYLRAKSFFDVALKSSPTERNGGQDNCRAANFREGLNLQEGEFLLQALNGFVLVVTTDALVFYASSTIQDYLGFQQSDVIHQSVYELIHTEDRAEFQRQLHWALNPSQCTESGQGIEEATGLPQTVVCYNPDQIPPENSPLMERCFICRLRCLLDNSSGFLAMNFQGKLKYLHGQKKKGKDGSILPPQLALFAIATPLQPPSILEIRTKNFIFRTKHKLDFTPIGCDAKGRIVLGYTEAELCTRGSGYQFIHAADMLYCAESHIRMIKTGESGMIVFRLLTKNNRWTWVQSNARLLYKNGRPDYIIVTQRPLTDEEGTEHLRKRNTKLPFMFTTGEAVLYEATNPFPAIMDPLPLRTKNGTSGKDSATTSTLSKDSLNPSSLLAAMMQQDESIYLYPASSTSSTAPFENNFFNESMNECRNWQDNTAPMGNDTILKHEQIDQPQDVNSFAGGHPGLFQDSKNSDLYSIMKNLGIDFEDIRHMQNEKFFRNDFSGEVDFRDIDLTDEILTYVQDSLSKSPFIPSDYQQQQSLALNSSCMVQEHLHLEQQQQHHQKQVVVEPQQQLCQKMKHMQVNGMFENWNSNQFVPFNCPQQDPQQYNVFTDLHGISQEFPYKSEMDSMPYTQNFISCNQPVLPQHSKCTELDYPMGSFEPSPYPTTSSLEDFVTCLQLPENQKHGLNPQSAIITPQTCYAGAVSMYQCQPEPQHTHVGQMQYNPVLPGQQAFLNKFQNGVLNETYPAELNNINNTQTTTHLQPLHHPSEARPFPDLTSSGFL
# Chain of Nuclear receptor subfamily 1 group I member 2 (Rattus norvegicus) (Q9R1A7 whole entry, looked up): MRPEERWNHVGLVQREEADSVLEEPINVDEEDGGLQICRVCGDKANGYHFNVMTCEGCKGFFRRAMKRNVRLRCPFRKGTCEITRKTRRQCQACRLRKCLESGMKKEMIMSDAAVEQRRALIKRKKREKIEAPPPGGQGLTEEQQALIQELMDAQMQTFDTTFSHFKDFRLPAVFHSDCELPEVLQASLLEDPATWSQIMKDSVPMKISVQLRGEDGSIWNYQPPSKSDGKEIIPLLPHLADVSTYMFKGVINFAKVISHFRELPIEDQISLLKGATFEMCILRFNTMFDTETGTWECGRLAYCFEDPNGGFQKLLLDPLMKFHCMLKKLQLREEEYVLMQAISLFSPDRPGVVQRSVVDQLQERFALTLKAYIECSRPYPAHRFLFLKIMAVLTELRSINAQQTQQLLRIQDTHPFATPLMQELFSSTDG
# Chain of Peroxisome proliferator-activated receptor gamma (Homo sapiens) (P37231 whole entry, looked up): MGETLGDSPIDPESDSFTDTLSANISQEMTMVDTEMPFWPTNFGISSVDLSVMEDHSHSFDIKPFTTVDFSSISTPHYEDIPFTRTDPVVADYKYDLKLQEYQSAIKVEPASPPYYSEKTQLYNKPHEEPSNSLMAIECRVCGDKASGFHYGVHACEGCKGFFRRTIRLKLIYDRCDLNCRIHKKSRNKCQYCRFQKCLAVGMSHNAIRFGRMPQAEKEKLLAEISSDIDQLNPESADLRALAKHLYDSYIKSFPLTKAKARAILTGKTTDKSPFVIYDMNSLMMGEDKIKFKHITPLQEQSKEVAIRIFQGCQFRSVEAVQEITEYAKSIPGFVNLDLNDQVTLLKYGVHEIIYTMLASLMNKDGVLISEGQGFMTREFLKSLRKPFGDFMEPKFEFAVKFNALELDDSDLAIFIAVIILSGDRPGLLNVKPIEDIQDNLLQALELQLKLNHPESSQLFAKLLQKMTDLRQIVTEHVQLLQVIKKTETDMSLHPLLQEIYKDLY
Compound,Potency [1],Potency [2],Potency [3],Potency [4],Potency [5],max activation [6],Potency [7],Potency [8]
CC(C)CCCC(C)NC(C)C (stereo unspecified),inactive,inactive,inactive,inactive,inactive,-0.288%,inactive,inactive
Cn1c(=O)c2c(ncn2CCOC(=O)C(C)(C)Oc2ccc(Cl)cc2)n(C)c1=O,inactive,inactive,inactive,inactive,inactive,-1.7%,inactive,inactive
O=C(O)C1=C(CSc2nnnn2CS(=O)(=O)O)CS[C@@H]2[C@H](NC(=O)[C@H](O)c3ccccc3)C(=O)N12,inactive,inactive,inactive,inactive,inactive,-0.182%,inactive,inactive
C[N@+]12CCCC[C@@H]1CCC(=C(c1cccs1)c1cccs1)C2,inactive,inactive,inactive,inactive,inactive,-3.7%,inactive,inactive
CC(C)(S)[C@@H](N)C(=O)O,inactive,inactive,inactive,inactive,inactive,-3.13%,inactive,inactive
CCCCCCCCCCCC(=O)OC[C@@H](O)C1OC[C@H](O)[C@H]1O (stereo partly specified),inactive,inactive,inactive,inactive,inactive,-2.81%,inactive,inactive
CC1=C(/C=C/C(C)=C/C=C/C(C)=C/C=C/C=C(C)/C=C/C=C(C)/C=C/C2=C(C)C(=O)CCC2(C)C)C(C)(C)CCC1=O,inactive,inactive,inactive,inactive,inactive,-3.2%,inactive,inactive
CC1=C(/C=C/C(C)=C/C=C/C(C)=C/C(=O)Oc2c(C)c(C)c3c(c2C)CC[C@@](C)(CCC[C@H](C)CCC[C@H](C)CCCC(C)C)O3)C(C)(C)CCC1,inactive,inactive,inactive,inactive,inactive,-1.27%,inactive,inactive
C[C@H](N)C(=O)N[C@@H](C)P(=O)(O)O,inactive,inactive,inactive,inactive,inactive,-2.51%,inactive,inactive
NS(=O)(=O)c1cc2c(cc1Cl)NC(Cc1ccccc1)NS2(=O)=O (stereo unspecified),inactive,inactive,inactive,,inactive,-1.36%,inactive,inactive
CC(=O)Oc1cc(C)c(OC(C)=O)c2ccccc12,inactive,29.8 µM (active),inactive,,inactive,0.757%,12.6 µM (active),inactive
O=C(O)c1ccc(NC(=O)[C@H](Cc2ccc(O)cc2)NC(=O)c2ccccc2)cc1,inactive,inactive,inactive,inactive,inactive,0.18%,inactive,inactive
Cc1ccccc1OCC(O)CNCCOc1ccc(C(N)=O)cc1 (stereo unspecified),inactive,inactive,inactive,inactive,inactive,-2.29%,inactive,inactive
COc1ccc(/C=C/C(=O)OCCC(C)C)cc1,inactive,inactive,inactive,inactive,inactive,9.31%,inactive,inactive
CCCCC[C@H](O)/C=C/[C@@H]1[C@H]2C/C(=C/CCCC(=O)O)O[C@H]2C[C@H]1O,inactive,inactive,inactive,inactive,inactive,-0.736%,inactive,inactive
CC(=O)Nc1ccc(OC(=O)c2ccccc2O)cc1,inactive,inactive,inactive,inactive,inactive,-2.95%,inactive,inactive
CO/N=C(\C(=O)N[C@@H]1C(=O)N2C(C(=O)O)=C(CSc3nnnn3C)CS[C@H]12)c1csc(N)n1,inactive,inactive,inactive,inactive,inactive,-3.46%,inactive,inactive
C[C@]12CC[C@@H]3c4ccc(OC(=O)c5ccccc5)cc4CC[C@H]3[C@@H]1CC[C@@H]2O,inactive,inactive,inactive,inactive,inactive,-1.5%,inactive,inactive
COC(=O)CC[C@H](N)C(=O)O,inactive,inactive,inactive,inactive,inactive,-5.81%,inactive,inactive

Compound,Potency [1],Potency [2],Potency [3],Potency [4],Potency [5],max activation [6],Potency [7],Potency [8]
CC(C)(C)c1ccc(CN2CCN(C(c3ccccc3)c3ccc(Cl)cc3)CC2)cc1 (stereo unspecified),inactive,inactive,inactive,inactive,inactive,10.7%,inactive,inactive
CCCCCCCCCCCCCCCCCCCCCCO,inactive,inactive,inactive,inactive,inactive,-1.89%,inactive,inactive
CS(=O)(=O)OCC(O)C(O)COS(C)(=O)=O (stereo unspecified),inactive,inactive,inactive,inactive,inactive,-4.2%,inactive,inactive
CC(C)(C)CC(C)(C)c1cc(Cc2cc(C(C)(C)CC(C)(C)C)cc(-n3nc4ccccc4n3)c2O)c(O)c(-n2nc3ccccc3n2)c1,inactive,inactive,inactive,inactive,inactive,-3.34%,inactive,inactive
O=C1NC(=O)[C@H]2[C@@H]1[C@@H]1C=C[C@H]2C1,inactive,inactive,inactive,inactive,inactive,-2.18%,inactive,inactive
CCOC(=O)C1=C(COCCN)NC(C)=C(C(=O)OC)C1c1ccccc1Cl (stereo unspecified),inactive,inactive,23.7 µM (active),,inactive,3.61%,8.91 µM (active),8.91 µM (active)
CC(=O)Nc1c(I)c(C(=O)N[C@H]2C(O)O[C@H](CO)[C@@H](O)[C@@H]2O)c(I)c(N(C)C(C)=O)c1I (stereo partly specified),inactive,inactive,inactive,inactive,inactive,-3.77%,inactive,inactive
Nc1ncnc2c1ncn2CCOCP(=O)(O)O,inactive,inactive,inactive,inactive,inactive,-0.588%,inactive,inactive
O=C(Nc1ccc(O)cc1)c1ccccc1O,inactive,23.7 µM (active),inactive,inactive,inactive,3.27%,11.2 µM (active),inactive
CC(C)(CO)[C@@H](O)C(=O)NCCCC(=O)O,inactive,inactive,inactive,inactive,inactive,-8.61%,inactive,inactive
COc1ccccc1N1CCN(CCCC(=O)c2ccc(F)cc2)CC1,inactive,10.6 µM (active),inactive,inactive,inactive,8.11%,6.31 µM (active),7.94 µM (active)
CC[C@@H](C)CCCCC(=O)N[C@H](CCN)C(=O)N[C@@H](C(=O)N[C@H](CCN)C(=O)N[C@@H]1CCNC(=O)C([C@@H](C)O)NC(=O)[C@@H](CCN)NC(=O)[C@@H](CCN)NC(=O)[C@@H](CC(C)C)NC(=O)[C@@H](Cc2ccccc2)NC(=O)[C@@H](CCN)NC1=O)[C@@H](C)O (stereo partly drawn) (X3-[dDab][d(aThr)][dDab][dDab][dDab][dF][dL][dDab][dDab][ξThr(3R)]; lactam 4-C),inactive,inactive,inactive,inactive,inactive,-6%,inactive,inactive
[O]=[Bi][O]C(=O)[O][Bi]=[O],inactive,inactive,inactive,inactive,inactive,-3.15%,inactive,inactive
CCCCCCCCCCCCCCCC(=O)OCC(COC(=O)CCCCCCCCCCCCCCC)OC(=O)CCCCCCCCCCCCCCC,inactive,inactive,inactive,inactive,inactive,-0.974%,inactive,inactive
CN[C@@H]1[C@H](O[C@H]2[C@H](O[C@H]3[C@H](O)[C@@H](O)[C@H](N=C(N)N)[C@@H](O)[C@@H]3N=C(N)N)O[C@@H](C)[C@]2(O)CO)O[C@@H](CO)[C@H](O)[C@H]1O,inactive,inactive,inactive,inactive,inactive,-1.72%,inactive,inactive
COc1ccc(C[C@@H](C)NC[C@H](O)c2ccc(O)c(NC=O)c2)cc1,inactive,inactive,inactive,inactive,inactive,-1.9%,inactive,inactive
CN(C)c1ccc(C(=C2C=CC(=[N+](C)C)C=C2)c2c(O)c(S(=O)(=O)[O-])cc3cc(S(=O)(=O)O)ccc23)cc1,29.8 µM (active),inactive,26.6 µM (active),inactive,inactive,-15.3%,inactive,inactive
CCN(CC)CCOCCOC(=O)C(CC)(CC)c1ccccc1,inactive,inactive,inactive,inactive,10 µM (active),2.25%,31.6 µM (active),15.8 µM (active)
CC(C)NCC(O)COc1ccccc1-n1cccc1 (stereo unspecified),inactive,inactive,inactive,inactive,inactive,1.86%,inactive,inactive
